Measured values: PubChem BioAssay (EPA / NIEHS)
Inconclusive results are not listed. Active and inactive are the calls of the source. Rule for the calls, unless noted: active = hit-call score of the fitted dose curve at least 0.9, where 1 is the maximum; inactive = score below 0.9.

Columns and labels:
[1] = CCTE_Mundy_HCI_Cortical_NOG_NeuriteLength: CCTE's Neurite Outgrowth Assay in rat cortical cells for Neurite Length, Mundy Lab (AID 2284213)
Summary of the method: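 First, rat primary cortical cells were plated and, 2 h later, given test chemical as a 1/10 dilution. Finally, βIII-tubulin immunostaining enabled automated imaging of neurite length.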

[2] = CCTE_Mundy_HCI_Cortical_Synap_Neur_Matur_NeuriteSpotCountPerNeuron: CCTE's Synaptogenesis and Neurite Maturation Assay in rat cortical cells for Neurite Spot Count per Neuron Count, Mundy Lab (AID 2284215)
Summary of the method: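 Rat primary cortical cultures given AraC at DIV 5, dosed from DIV 7 to DIV 12 with media change. Fixed, stained for MAP2, synaptophysin and Hoechst; neurite-associated synaptophysin puncta per neuron quantified by high-content imaging versus DMSO.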

[3] = CCTE_Mundy_HCI_Cortical_Synap_Neur_Matur_SynapseCount: CCTE's Synaptogenesis and Neurite Maturation Assay in rat cortical cells for Synapse Count, Mundy Lab (AID 2284218)
Summary of the method: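 Endpoint: synapses/neuron by HCI (synaptophysin puncta on MAP2-labelled neurites, Hoechst nuclei). Rat primary cortical cells, AraC DIV 5, dosed DIV 7, fixed DIV 12; DMSO negative control.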

[4] = CCTE_Mundy_HCI_Cortical_Synap_Neur_Matur_NeuriteCount: CCTE's Synaptogenesis and Neurite Maturation Assay in rat cortical cells for Neurite Count, Mundy Lab (AID 2284222);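 note: exposure from day 7 to day 12 in vitro with readout at day 12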
Summary of the method: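 Chemical exposure runs DIV 7–12 in rat cortical cultures, glia suppressed by AraC at DIV 5; measurement is at DIV 12. Imaging-derived neurite counts are fitted against DMSO baseline.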

[5] = CCTE_Mundy_HCI_Cortical_Synap_Neur_Matur_CellBodySpotCount: CCTE's Synaptogenesis and Neurite Maturation Assay in rat cortical cells for Cell Body Spot Count, Mundy Lab (AID 2284223)
Summary of the method: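 Primary rat cortical cultures, AraC added at DIV 5; dosed DIV 7 through DIV 12 […]. Fixed, stained for MAP2 and synaptophysin with Hoechst; cell body-associated synaptophysin puncta per neuron counted by high-content imaging, loss vs DMSO.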

[6] = CCTE_Mundy_HCI_hNP1_Pro_ResponderAvgInten: CCTE's Proliferation Assay in human neuroprogenitor cells, Mundy Lab (AID 2284224; active = hit-call score of the fitted dose curve at least 0.9, where 1 is the maximum;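 note: human neural progenitor cells hNP1 derived from WA09 embryonic stem cells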)
Summary of the method: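 Human neuroprogenitors (hNP1, WA09 lineage) receive test chemical after 40 to 44 hours of attachment. A four-hour BrdU pulse begins twenty hours later, followed by fixation and high content imaging; signal is referenced to DMSO controls.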

[7] = UKN2_HCS_IMR90_cell_viability: Viability Assessment in the University of Konstanz (UKN) Leist Lab Neural Crest Cell Migration Assay in human induced IMR90 Pluripotent Stem Cells (UKN2) (AID 2284233);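 note: viability of neural crest cells differentiated from IMR90 iPSC measured by calcein-AM fluorescence imaging; cells exposed to compound for 24 h after a 24 h migration phase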
Summary of the method: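 cMINC format, iPSC-derived neural crest (IMR90); 24 h migration (EGF/FGF, N2-S), then 24 h toxicant. Calcein-AM/H-33342 stain 30 min; fluorescence intensity by HCS; DMSO-normalised, bidirectional fitting.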

[8] = CCTE_Mundy_HCI_hNP1_Casp3_7: CCTE's Caspase-Glo 3/7 Assay in human neuroprogenitor cells for Apoptosis, Mundy Lab (AID 2284240)
Summary of the method: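 Neuroepithelial-lineage stem cells from WA09 embryonic cells were treated with chemicals after 40–44 h of culture. Twenty-four hours later, caspase-3/7 activation was detected luminescently after a 30 min room-temperature reagent step, with DMSO as baseline.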

[9] = IUF_NPC2c_oligodendrocyte_migration_120hr: Leibniz Research Institute for Environmental Medicine (IUF) 120-hour Neural Progenitor Cell Migration Assay for Oligodendrocyte Migration (NPC2c) (AID 2284297);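 note: O4-positive oligodendrocyte migration distance divided by radial glia migration distance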
Summary of the method: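 Human fetal neural progenitor spheres (0.3 mm) are plated on poly-D-lysine/laminin in N2 differentiation medium and exposed for 120 h, with half-medium renewal at day 3. Oligodendrocyte (O4+) migration distance comes from ICC imaging, normalised to radial glia migration.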

[10] = IUF_NPC2a_radial_glia_migration_120hr: Leibniz Research Institute for Environmental Medicine (IUF) 120-hour Neural Progenitor Cell Migration Assay for Radial Glia Migration (NPC2a) (AID 2284298)
Summary of the method: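 Human fetal-cortex neural progenitor spheres (0.3 mm) plated on poly-D-lysine/laminin in N2 differentiation medium, exposed 120 h at 37C with half-medium renewal at day 3. Radial glia migration distance (um) measured from Hoechst-stained nuclei images; DMSO baseline.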

[11] = IUF_NPC2a_radial_glia_migration_72hr: Leibniz Research Institute for Environmental Medicine (IUF) 72-hour Neural Progenitor Cell Migration Assay for Radial Glia Migration (NPC2a) (AID 2284299)
Summary of the method: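 Spheres of human primary neural progenitors migrate on poly-D-lysine/laminin under compound exposure at 37C, 5% CO2. The 72 h radial glia migration distance comes from brightfield images, measured manually.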

[12] = IUF_NPC2b_neuronal_migration_120hr: Leibniz Research Institute for Environmental Medicine (IUF) 120-hour Neural Progenitor Cell Migration Assay for Neuron Migration (NPC2b) (AID 2284300)
Summary of the method: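 0.3 mm hNPC spheres on poly-D-lysine/laminin in N2 differentiation medium exposed 120 h, half-medium refresh day 3; 7 concentrations, DMSO max 0.1%. Neuron (TUBB3) distance from sphere core by ICC imaging, normalised to radial glia migration.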

[13] = IUF_NPC3_neuronal_differentiation_120hr: Leibniz Research Institute for Environmental Medicine (IUF) 120-hour Neuronal Differentiation Assay (NPC3) (AID 2284301)
Summary of the method: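 Neuronal differentiation of primary human neural progenitors measured by high-content imaging: percent TUBB3+ of Hoechst+ nuclei within migrated area at 120 h, seven-point serial dilution plus solvent control, gain or loss relative to DMSO.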

[14] = IUF_NPC4_neurite_length_120hr: Leibniz Research Institute for Environmental Medicine (IUF) 120-hour Neuronal Morphology Assay for Neurite Length (NPC4) (AID 2284302)
Summary of the method: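 Neurons from differentiating human fetal neural progenitor spheres are scored for average neurite length after five days of compound exposure. Fitting uses DMSO as negative control.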

[15] = IUF_NPC5_oligodendrocyte_differentiation_120hr: Leibniz Research Institute for Environmental Medicine (IUF) 120-hour Oligodendrocyte Differentiation Assay (NPC5) (AID 2284304; active = hit-call score of the fitted dose curve at least 0.9, where 1 is the maximum;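 note: primary human fetal neural progenitor spheres plated to migrate and differentiate; share of O4-positive cells among Hoechst nuclei found by CNN image analysis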)
Summary of the method: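 Human fetal neural progenitor spheres (0.3 mm) plated on poly-D-lysine/laminin in N2 differentiation medium and exposed for 120 h at 7 concentrations, with half-medium renewal at day 3. O4-positive cells identified by CNN, expressed as percent of Hoechst nuclei.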

[16] = IUF_NPC4_neurite_area_120hr: Leibniz Research Institute for Environmental Medicine (IUF) 120-hour Neuronal Morphology Assay for Neurite Area (NPC4) (AID 2284305; active = hit-call score of the fitted dose curve at least 0.9, where 1 is the maximum)
Summary of the method: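 Endpoint at 120 h: automated imaging of TUBB3/Hoechst-stained differentiating human neural progenitor spheres, neurite area per neuron from skeletonization. DMSO solvent control, not above 0.1%, set the baseline; medium was half-replaced on day 3.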

[17] = IUF_NPC2-5_cytotoxicity_72hr: Cytotoxicity Assessment at 72 hours in the Leibniz Research Institute for Environmental Medicine (IUF) Neural Progenitor Cell Migration and Differentiation Assay for Cytotoxicity (NPC2-5) (AID 2284306; active = hit-call score of the fitted dose curve at least 0.9, where 1 is the maximum;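 note: LDH release into supernatant measured by resorufin fluorescence marking membrane damage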)
Summary of the method: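 Primary human neural progenitor spheres migrate and differentiate on laminin. Compound is present from the start of differentiation, with DMSO kept at or below 0.1%. At 72 h, supernatant LDH is quantified fluorometrically, with values fitted in the positive direction.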

[18] = IUF_NPC2-5_cytotoxicity_120hr: Cytotoxicity Assessment at 120 hours in the Leibniz Research Institute for Environmental Medicine (IUF) Neural Progenitor Cell Migration and Differentiation Assay (NPC2-5) (AID 2284307; active = hit-call score of the fitted dose curve at least 0.9, where 1 is the maximum)
Summary of the method: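 Human fetal (GW 16-19) neural progenitor spheres (0.3 mm) plated on poly-D-lysine/laminin in N2 differentiation medium, exposed 120 h with half-medium renewal at day 3; 7 concentrations plus solvent control, DMSO ≤0.1%. LDH release in supernatant read by resorufin fluorescence.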

[19] = IUF_NPC2-5_cell_number_120hr: Cell Number Assessment at 120 hours in the Leibniz Research Institute for Environmental Medicine (IUF) Neural Progenitor Cell Migration and Differentiation Assay (NPC2-5) (AID 2284308);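 note: count of Hoechst-stained nuclei in migration zone around plated human neural progenitor spheres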
Summary of the method: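 Human fetal neural progenitor spheres (0.3 mm) plated on poly-D-lysine/laminin in N2 differentiation medium, exposed five days across 7 concentrations with half-medium refresh at day 3. Hoechst-positive nuclei counted in migration area at 120 h, relative to DMSO.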

[20] = IUF_NPC2-5_viability_120hr: Viability Assessment at 120 hours in the Leibniz Research Institute for Environmental Medicine (IUF) Neural Progenitor Cell Migration and Differentiation Assay (NPC2-5) (AID 2284312)
Summary of the method: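 Human fetal (GW 16-19) neural progenitor spheres of 0.3 mm were plated on poly-D-lysine/laminin in N2 differentiation medium and exposed from day 0 for 120 h, with half-medium refresh at day 3. Viability was read as alamar blue resazurin-to-resorufin fluorescence against DMSO.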

[21] = IUF_NPC1_cytotoxicity_72hr: Cytotoxicity Assessment at 72 hours in the Leibniz Research Institute for Environmental Medicine (IUF) Neural Progenitor Cell Proliferation Assay (NPC1) (AID 2284332; active = hit-call score of the fitted dose curve at least 0.9, where 1 is the maximum;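 note: rising LDH signal means more cytotoxicity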)
Summary of the method: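 Readout is fluorescence from LDH-dependent resazurin conversion, sampled from culture medium after compound contact lasting 72 h. Each well holds one 0.25-0.35 mm human progenitor sphere kept at 37C, 5% CO2 with EGF and FGF.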

[22] = CCTE_Mundy_HCI_iCellGluta_NOG_NeuronCount: CCTE's Neurite Outgrowth Assay in iCellGluta cells for Neuron Count, Mundy Lab (AID 2284340; active = hit-call score of the fitted dose curve at least 0.9, where 1 is the maximum;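 note: cells fixed about 48 h after compound addition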)
Summary of the method: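 Neuron count read by automated high-content imaging of Hoechst 33342 and betaIII-tubulin/Alexa Fluor-488 labelling in human iPSC glutamatergic neurons. Activity fitted relative to DMSO.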

[23] = CCTE_Mundy_HCI_iCellGluta_NOG_NeuriteCount: CCTE's Neurite Outgrowth Assay in iCellGluta cells for Neurite Count, Mundy Lab (AID 2284342; active = hit-call score of the fitted dose curve at least 0.9, where 1 is the maximum;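 note: chemical exposure about 48 hours starting 2 hours after plating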)

Measured: outcome

COP(=O)(OC)SCN1C(=O)c2ccccc2C1=O
inactive: [1] | [2] | [3] | [4] | [5] | [6] | [7] | [8] | [9] | [10] | [11] | [12] | [13] | [14] | [15] | [16] | [17] | [18] | [19] | [20] | [21] | [22] | [23]
